Screening data (PubChem BioAssay)
Nrf2 ARE act = activators of Nrf2 (ARE) signaling; AREc32 ARE-luciferase reporter (MCF7-derived line), luminescence, 24 h; Potency, µM (doses to about 46.1 µM), for inactives: at the highest dose activation, actives largely listed as activators; actives 0.31% (n = 410,000); AID 624171; further: potency means the concentration at half of the fitted maximal effect; % of control where 0% means no effect; nearly all actives have a fitted effect of over 65% in size
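For detection, Steady-Glo was added and plates sat 30 min at RT; before that, AREc32_Fluc cells grown overnight in OPTI-MEM/5% FBS had been treated with 23 nL compound for 24 hr at 37 deg C.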
BRCA1 expr act = BRCA1 expression activation | MCF7-BRCA1-FFLuc reporter, luminescence, 48 h; response scale: scaled: vehicle 0%, 10 µM genistein 100% | Potency, µM (titrated, usually from 46.1 µM), for the others: at the top dose activation, usual class: activators | actives 1.1% (n = 380,000) | AID 624202; further: potency means the concentration at half of the fitted maximal effect; nearly all actives have a fitted effect of over 80% in size
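Cells: MCF7-BRCA1-FFLuc, 2000/well. Exposure: 48 h, 37 °C, 5% CO2. Read: luminescence, 15 min post-substrate. Controls: genistein 10 microM (maximal activation), DMSO (neutral).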
IL-2 act = activators of IL-2; actives 0.065% (n = 360,000); activation, % (series mostly up to about 46 µM); IL-2 activation reporter assay, cell-based qHTS; stimulated with anti-CD3/CD4/CD28 beads; in transgenic mouse T cells; in the data active means activation above about 50%; inconclusive means mostly about 30% to 49%; further: 0% is about no effect
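Using fluorescent plate cytometry, EGFP and DsRed are detected in transgenic mouse T cells stimulated 18 h at 37 degrees C with antibody-coated beads after 60 min compound pretreatment.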
ELG1 repair inh = inhibitors of ELG1-dependent DNA repair in HEK293T cells | HEK293T ELG1-luciferase reporter, luminescence, 16 h; DNA damage induced by 5-fluorouridine | Potency, µM (doses to about 46.1 µM), inactives show at the highest dose activity change, negative = inhibition, usual class: inhibitors | actives 2.3% (n = 330,000) | AID 504467; further: potency means the concentration at half of the fitted maximal effect; on the % scale 0 is the no-effect control and ±100 the full control effect; nearly all actives have a fitted effect of over 55% in size
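In this reporter screen, reduction of luminescence relative to DMSO vehicle indicated activity. Compounds and 5-fluorouridine were added together to 2,000 cells per well, incubated for 16 hr at 37 °C, then developed with ONE-Glo.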
ELG1 FLuc counter = luciferase inhibition in cell-free luciferin readout for ELG1 hits; actives 3% (n = 350); Potency, µM (titrated, usually from 46.1 µM), without a hit: at the highest dose activity change, negative = inhibition, hits mostly inhibitors; shares compounds with ELG1 repair inh; cell-free firefly luciferase luminescence counter-screen, ViewLux; further: potency means the concentration at half of the fitted maximal effect; on the % scale 0 is the no-effect control and ±100 the full control effect
ELG1-Luc inh = inhibits ELG1-dependent DNA repair in HEK293T cells, confirmed; HEK293T ELG1-luciferase levels, luminescence; cells co-treated with 5-fluorouridine; Potency, µM (doses to about 46.1 µM), inactives show top-dose activity change, negative = inhibition, actives largely listed as inhibitors; actives 68% (n = 670); shares compounds with ELG1 repair inh; further: potency means the concentration at half of the fitted maximal effect; on the % scale 0 is the no-effect control and ±100 the full control effect; nearly all actives have a fitted effect of over 55% in size
Target sequence (Q96QE3 whole entry, looked up): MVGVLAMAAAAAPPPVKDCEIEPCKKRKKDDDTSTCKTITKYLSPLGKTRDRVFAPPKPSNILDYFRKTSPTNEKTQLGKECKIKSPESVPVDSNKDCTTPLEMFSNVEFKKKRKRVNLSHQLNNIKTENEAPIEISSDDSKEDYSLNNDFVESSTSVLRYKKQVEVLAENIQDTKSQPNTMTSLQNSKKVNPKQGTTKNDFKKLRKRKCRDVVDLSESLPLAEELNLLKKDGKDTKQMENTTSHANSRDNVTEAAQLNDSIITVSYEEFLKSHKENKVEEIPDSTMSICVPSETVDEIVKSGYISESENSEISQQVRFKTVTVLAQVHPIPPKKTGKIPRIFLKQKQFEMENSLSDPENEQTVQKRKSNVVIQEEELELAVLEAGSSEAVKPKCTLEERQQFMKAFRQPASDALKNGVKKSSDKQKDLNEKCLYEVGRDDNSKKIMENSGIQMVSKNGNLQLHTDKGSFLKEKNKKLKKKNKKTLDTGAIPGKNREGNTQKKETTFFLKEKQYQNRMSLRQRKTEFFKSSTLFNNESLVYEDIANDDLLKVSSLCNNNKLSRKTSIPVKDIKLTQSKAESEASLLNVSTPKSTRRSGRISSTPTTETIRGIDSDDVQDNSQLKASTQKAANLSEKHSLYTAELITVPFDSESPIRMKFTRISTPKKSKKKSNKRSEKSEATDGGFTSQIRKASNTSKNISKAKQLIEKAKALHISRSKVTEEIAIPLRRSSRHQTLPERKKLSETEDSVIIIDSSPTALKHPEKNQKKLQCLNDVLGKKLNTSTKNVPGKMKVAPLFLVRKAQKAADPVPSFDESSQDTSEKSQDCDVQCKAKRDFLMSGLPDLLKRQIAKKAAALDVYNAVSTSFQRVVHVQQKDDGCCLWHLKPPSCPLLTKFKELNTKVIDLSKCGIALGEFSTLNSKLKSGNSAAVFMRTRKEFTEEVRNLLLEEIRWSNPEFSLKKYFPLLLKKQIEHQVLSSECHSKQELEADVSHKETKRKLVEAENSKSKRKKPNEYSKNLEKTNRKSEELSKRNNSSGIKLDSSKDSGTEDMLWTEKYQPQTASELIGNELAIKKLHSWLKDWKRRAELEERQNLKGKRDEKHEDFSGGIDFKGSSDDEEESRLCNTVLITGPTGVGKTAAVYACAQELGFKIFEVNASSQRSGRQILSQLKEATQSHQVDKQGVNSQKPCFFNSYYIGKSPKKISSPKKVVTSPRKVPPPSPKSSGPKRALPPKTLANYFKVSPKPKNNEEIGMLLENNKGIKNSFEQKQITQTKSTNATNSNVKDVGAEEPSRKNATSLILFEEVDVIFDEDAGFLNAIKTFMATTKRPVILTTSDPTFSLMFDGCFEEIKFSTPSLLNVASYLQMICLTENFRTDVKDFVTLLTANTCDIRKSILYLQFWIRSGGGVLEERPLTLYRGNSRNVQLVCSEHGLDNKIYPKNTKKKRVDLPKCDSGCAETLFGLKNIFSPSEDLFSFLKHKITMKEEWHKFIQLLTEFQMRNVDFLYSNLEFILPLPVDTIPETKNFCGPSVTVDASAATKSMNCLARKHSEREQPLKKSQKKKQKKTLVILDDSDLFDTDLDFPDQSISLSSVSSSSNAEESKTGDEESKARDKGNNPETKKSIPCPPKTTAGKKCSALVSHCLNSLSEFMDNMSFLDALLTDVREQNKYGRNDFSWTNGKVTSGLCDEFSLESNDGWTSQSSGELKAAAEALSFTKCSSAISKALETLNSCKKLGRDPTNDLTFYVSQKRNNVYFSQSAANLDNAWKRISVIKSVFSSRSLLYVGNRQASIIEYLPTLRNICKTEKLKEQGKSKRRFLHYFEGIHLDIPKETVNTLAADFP
ELG1 MMS Luc = MMS-stimulated human ELG1 repair inhibition, confirmed; shares compounds with ELG1 repair inh; HEK293T luciferase-tagged ELG1 level, MMS stimulated; Potency, µM (top dose mostly 46.1 µM), for inactives: top-dose activity change, negative = inhibition, actives largely listed as inhibitors; actives 53% (n = 670); AID 624249; further: potency means the concentration at half of the fitted maximal effect; on the % scale 0 is the no-effect control and ±100 the full control effect; nearly all actives have a fitted effect of over 60% in size
ELG1 5FU viab = confirmation of ELG1 repair inhibitors: viability with 5FU; 670 tested, under 10 active; shares compounds with ELG1 repair inh; AID 624250; cell viability with 5-FU, ELG1-dependent repair; Potency, µM (titrated, usually from 46.1 µM), for inactives: at the top dose activity change, negative = viability loss, usual class: cytotoxic;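 further: ELG1-luc HEK293T cells cotreated with 5-fluorouridine at 10 µM final; potency means the concentration at half of the fitted maximal effect; viability measured 16 h after compound addition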
ELG1 MMS cell = confirmation of ELG1 repair inhibitors: viability with MMS. shares compounds with ELG1 repair inh. Cell viability with MMS, ELG1-dependent DNA repair. Potency, µM (doses to about 46.1 µM), for the others: top-dose activity change, negative = viability loss, most hits filed as cytotoxic. actives 33% (n = 670);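 further: ELG1-luc HEK293T cells co-treated with 10 µM MMS; potency means the concentration at half of the fitted maximal effect; viability read 16 h after compound addition; on the % scale 0 is the no-effect control and ±100 the full control effect; nearly all actives have a fitted effect of over 60% in size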
Cell viab unstim = unstimulated viability counter-screen for ELG1 repair hits | shares compounds with ELG1 repair inh | actives 8% (n = 900) | Potency, µM (series often up to 45.9 µM), for the others: at the top dose activity change, negative = loss of viability, most hits filed as cytotoxic | cell viability counter-screen, unstimulated, luminescence | AID 624252;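 further: potency means the concentration at half of the fitted maximal effect; compound exposure lasted 16 hours before reading; on the % scale 0 is the no-effect control and ±100 the full control effect; nearly all actives have a fitted effect of over 55% in size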
FLuc enzyme = inhibits purified firefly luciferase, counter-screen for ELG1 hits; actives 10% (n = 350); purified firefly luciferase, luminescence counter-screen; Potency, µM (top dose mostly 57.5 µM), for inactives: at the top dose activity, negative = inhibition, usual class: inhibitors; shares compounds with ELG1 repair inh; further: potency means the concentration at half of the fitted maximal effect; on the % scale 0 is the no-effect control and ±100 the full control effect
* hit, by the source's call; ? = inconclusive; . = no result given. An excerpt weighted towards active compounds, which were near 3.1% of everything screened. Unless noted, the call rests on the fitted dose curve; in most records, active means well fitted curve in the direction sought with a large enough effect; inconclusive means small, poorly fitted or top-dose-only effect, or another doubt; inactive means no such curve, though single readings can be large; an effect the other way counts as inactive or inconclusive.

SMILES	Nrf2 ARE act	BRCA1 expr act	IL-2 act	ELG1 repair inh	ELG1-Luc inh	ELG1 MMS Luc	ELG1 5FU viab	ELG1 MMS cell	Cell viab unstim	others
COc1cccc2c1C(=O)/C(=C\c1ccc(N(C)C)cc1)C2	.	-18%	.	.	.	.	.	.	?
O=C(NC1CCCC1)C(c1ccccc1)N(Cc1ccc2c(c1)OCO2)C(=O)Cc1cccs1 (centres undefined)	0%	-31%	-2	?	.	.	.	.	.
Cc1ccc(/C(N)=N/OC(=O)/C=C/c2ccccc2)cc1	14%	45%	0	?	.	.	.	.	.
Cc1cccc(C(=O)Nc2ccc(C(=O)OCc3cc(=O)n4nc(CC(C)C)sc4n3)cc2)c1	1%	.	.	.	.	.	.	.	.
CC(=O)/C(N)=N/Nc1cccc(Cl)c1	-1%	-22%	1	-3%	.	.	.	.	.
CCN(CC)c1ccc(Nc2nc(N3CCOCC3)c3ccccc3n2)cc1	3%	-95%	-2	?	.	.	.	.	.
Cc1cc(NC(=O)CSc2nc(CCC3CCCC3)nc3ccccc23)no1	13%	-44%	-3	?	.	.	.	.	.
CN(C)S(=O)(=O)c1ccc(NC(=O)c2cc(-c3cccs3)nc3ccccc23)cc1	0%	-18%	-4	3.7µM*	?	?	3%	-12%	?
COc1ccc(N=C2S/C(=C\c3cc(C)n(C)c3C)C(=O)N2C)cc1	2%	-35%	0	?	.	.	.	.	.
CCN(CC)S(=O)(=O)c1cccc(NC(=O)COC(=O)c2[nH]c(C)c(C(C)=O)c2C)c1	-1%	-64%	-3	.	.	.	.	.	.
O=C(OCC(=O)N1CCc2ccccc2C1)c1c(F)cccc1Cl	11%	6.3µM*	-1	?	.	.	.	.	-3%
Fc1ccc2cc(CCO[C@H]3CCCCO3)ncc2c1	-3%	?	0	?	.	.	.	.	?
Cc1ccccc1-c1noc(-c2ccc(NCc3ccco3)c([N+](=O)[O-])c2)n1	6%	0%	.	.	.	.	.	.	.
Cc1ccsc1/C=C/c1ccc2cccc(O)c2n1	?	-27%	-4	?	.	.	.	.	.
Cc1cc(C(=O)Nc2ccc(Br)cn2)sc1C	6%	?	1	?	.	.	.	.	?
COc1ccc(C2CC(=O)NC(NC(=O)c3ccc(Br)cc3)=N2)c(OC)c1OC (centres undefined)	0%	.	.	.	.	.	.	.	.
CN(C)N=Nc1ccc(/C=C2\C=Cc3ccccc32)cc1	.	?	.	.	.	.	.	.	-2%
COC1=C2C[C@@H](C)C[C@H](OC)[C@H](O)[C@@H](C)/C=C(\C)[C@H](OC(N)=O)[C@@H](OC)/C=C\C=C(/C)C(=O)NC(=CC1=O)C2=O	.	.	.	.	1.4µM*	2µM*	?	14µM*	?
CCc1ccc(-n2c(C)cc(/C=N/NC(=O)c3ccncc3)c2C)cc1	0%	-19%	0	?	.	.	.	.	.
COc1cccc(C(=O)N/N=c2\oc3c(OC)cccc3cc2C(=O)NCc2ccccc2)c1	1%	5%	2	4.1µM*	2.2µM*	?	?	4%	-13%
CC(C)Cn1c(N)c(C(=O)COC(=O)c2ccncc2)c(=O)n(C)c1=O	0%	-2%	0	?	.	.	.	.	.
O=C(Cn1cc(C(F)(F)F)cc(Cl)c1=O)NCCc1ccc(Cl)cc1Cl	0%	0%	-3	3%	.	.	.	.	.
CCOC(=O)c1c(C)nc2sc3c(=O)n(-c4ccc(OC)cc4)cnc3c2c1-c1ccc(OC)cc1	0%	-10%	-1	-9%	1.3µM*	-13%	2%	-2%	-2%	ELG1 FLuc counter=-3%;FLuc enzyme=-2%
[N-]=[N+]=Nc1nc2c(N)ncnc2n1C1OC(CO)C(O)C1O (centres undefined)	.	.	.	.	3.5µM*	4µM*	?	?	7.9µM*
COc1ccc(C2c3[nH]c4ccccc4c3C[C@H]3C(=O)N(C4CCN(Cc5ccccc5)CC4)CC(=O)N23)cc1OC (some centres undefined)	5%	-14%	-4	-7%	.	.	.	.	.
SMILES	Nrf2 ARE act	BRCA1 expr act	IL-2 act	ELG1 repair inh	ELG1-Luc inh	ELG1 MMS Luc	ELG1 5FU viab	ELG1 MMS cell	Cell viab unstim	others
COc1cc2cnc(-c3ccccc3)c(C(=O)c3ccc(OCc4ccccc4)cc3)c2cc1OC	4%	6%	0	2.6µM*	10µM*	13µM*	?	11µM*	0%
CN1CCN(c2nc(-c3ccncc3)nc3ccccc23)CC1	12%	-8%	0	-16%	?	?	-16%	-5%	?	ELG1 FLuc counter=18%;FLuc enzyme=0%
CC(=O)N1c2ccc(S(=O)(=O)NCCC(=O)NCc3ccc(N(C)C)cc3)cc2CC1C (centres undefined)	0%	-9%	-2	4.6µM*	13µM*	-16%	?	10%	4%
C[C@H]1CN([C@@H](C)CO)C(=O)c2cccc(NC(=O)Nc3ccc(C(F)(F)F)cc3)c2O[C@@H]1CN(C)Cc1ccc(Cl)c(Cl)c1	-2%	-60%	-1	4.6µM*	14µM*	14µM*	?	25µM*	13µM*
C=C1C=C(C(F)F)n2ncc(C(=O)NCc3ccc(F)cc3)c2N1	.	-5%	.	.	.	.	.	.	.
CCN1CCN(c2ccc(Nc3ccnc4ccccc34)cc2)CC1	0%	-35%	0	4.6µM*	?	18µM*	-8%	?	-13%
Cn1cccc1C(=O)Nc1ccc(N2CCOCC2)cc1	-3%	1%	1	?	.	.	.	.	-13%
CCN(CC)CCNc1ncnc2c1[nH]c1ccc(OC)cc12	.	.	.	-5%	.	.	.	.	.
OCCCNc1ncnc2scc(-c3ccc(Cl)cc3)c12	0%	-26%	7	4.6µM*	5.6µM*	16µM*	-1%	5%	?
COc1ccc(C2CC(c3c(O)cc(C)oc3=O)=NCCS2)c(OC)c1 (centres undefined)	9%	-6%	-1	?	.	.	.	.	-15%
